# Experimental data taken from PubChem BioAssay (NCATS).
# “And” between values parts separate entries of the source, which are not always exact repeats. Equal entries are not always repeated. Unmarked numbers belong to inactive results. Records with an inconclusive call do not appear. Where a call stands in place of a potency, no number is given. The source made the active and inactive calls. Unless noted, the call rests on the fitted dose curve; in most records, active means well fitted curve in the direction sought with a large enough effect; inconclusive means small, poorly fitted or top-dose-only effect, or another doubt; inactive means no such curve, though single readings can be large; an effect the other way counts as inactive or inconclusive.
# Key:
# [1] = tested on: C33A; assay: Primary qHTS to identify gynecologic anti-cancer compounds using libraries of approved drugs and bioactive compounds (AID 1345084); settings: Gynecologic cancer cell panel viability, ATPlite luminescence, 48 h; series mostly up to 57.5 µM; further: nearly all actives have a fitted effect of over 55% in size; further: potency means the concentration at half of the fitted maximal effect
# Method in brief: (§1)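 Five-point cytotoxicity, 48 h drug exposure at 37 C, 5% CO2, on cells seeded 16 h beforehand. ATP content read by ATPlite luminescence.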
# [2] = tested on: CAOV3; assay: as above; settings: Gynecologic cancer cell panel viability, ATPlite luminescence, 48 h; series mostly up to 57.5 µM
# Method in brief: as §1
# [3] = tested on: CASKI; assay: as above; settings: Gynecologic cancer cell panel viability, ATPlite luminescence, 48 h; series mostly up to 57.5 µM
# Method in brief: as §1
# [4] = tested on: Es-2; assay: as above; settings: Gynecologic cancer cell panel viability, ATPlite luminescence, 48 h; series mostly up to 57.5 µM
# Method in brief: as §1
# [5] = tested on: HeLa; assay: as above; settings: Gynecologic cancer cell panel viability, ATPlite luminescence, 48 h; series mostly up to 57.5 µM
# Method in brief: as §1
# [6] = tested on: Hek293T; assay: as above; settings: Gynecologic cancer cell panel viability, ATPlite luminescence, 48 h, control line for the selectivity index; series mostly up to 57.5 µM
# Method in brief: as §1
# [7] = tested on: JEG-3; assay: as above; settings: Gynecologic cancer cell panel viability, ATPlite luminescence, 48 h; series mostly up to 57.5 µM
# Method in brief: as §1
# [8] = tested on: OV90; assay: as above; settings: Gynecologic cancer cell panel viability, ATPlite luminescence, 48 h; series mostly up to 57.5 µM
# Method in brief: as §1
# [9] = tested on: PA-1; assay: as above; settings: Gynecologic cancer cell panel viability, ATPlite luminescence, 48 h; series mostly up to 57.5 µM
# Method in brief: as §1
# [10] = tested on: Tov-21-G; assay: as above; settings: Gynecologic cancer cell panel viability, ATPlite luminescence, 48 h; series mostly up to 57.5 µM
# Method in brief: as §1
# [11] = tested on: Tov112D; assay: as above; settings: Gynecologic cancer cell panel viability, ATPlite luminescence, 48 h; series mostly up to 57.5 µM
# Method in brief: as §1
# [12] = Drug repurposing screens with cells derived from glioblastoma tumor samples (AID 1345199); settings: GBM patient neurospheres viability, ATP luminescence, 48 h; further: nearly all actives have a fitted effect of over 40% in size
# Method in brief: (§2)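 Four patient lines of CD133+ GBM neurospheres were screened at several concentrations; hits were retested in those lines plus three slower-growing GBM lines, using 48-hour treatment and ATP-based viability.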
# [13] = tested on: astro; assay: as above; settings: viability, ATP luminescence, 48 h; series mostly up to 45.9 µM
# Method in brief: as §2
# [14] = qHTS assay to identify inhibitors of the type 1 interferon - major histocompatibility complex class I in skeletal muscle: Counter screen cell viability and HiBit confirmation (AID 1347412); settings: iHSKM muscle cells + IFN-b, HiBiT or CellTiter-Glo, 24 h; Viability; at 45.9 µM (top of the series); further: nearly all actives have a fitted effect of over 60% in size
# Method in brief: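 HLA-B*08:01–HiBiT knock-in immortalized human myoblasts (C25cl48) stimulated with 4.0 ng/ml human IFN-beta and dosed with compound in a 12-point 1:3 titration (top final 46 uM). After 24 hrs at 37 C, HiBiT lytic luminescence or CellTiter Glo ATP read out.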
# [15] = tested on: SKOV3; assay: Primary qHTS to identify gynecologic anti-cancer compounds using libraries of approved drugs and bioactive compounds (AID 1345084); settings: Gynecologic cancer cell panel viability, ATPlite luminescence, 48 h; series mostly up to 57.5 µM; further: nearly all actives have a fitted effect of over 55% in size; further: potency means the concentration at half of the fitted maximal effect
# Method in brief: as §1
# [16] = biological target: Nuclear receptor subfamily 1 group I member 2 (Rattus norvegicus) (UniProt Q9R1A7); assay: qHTS assay for small molecule activators of the rat pregnane X receptor (rPXR) signaling pathway (AID 651751; call rule not given here); settings: rPXR reporter cells, luciferase (One-Glo), 24 h
# [17] = qHTS assay for small molecule activators of the human pregnane X receptor (PXR) signaling pathway (AID 720659; call rule not given here)
# [18] = at 45.9 µM (top of the series), tumour line B
# [19] = at 45.9 µM (top of the series), tumour line D
# [20] = at 46.1 µM (top of the series), tumour line C
# [21] = at 46 µM (top of the series), tumour line A
# Nuclear receptor subfamily 1 group I member 2 (Rattus norvegicus), sequence (Q9R1A7 whole entry, looked up): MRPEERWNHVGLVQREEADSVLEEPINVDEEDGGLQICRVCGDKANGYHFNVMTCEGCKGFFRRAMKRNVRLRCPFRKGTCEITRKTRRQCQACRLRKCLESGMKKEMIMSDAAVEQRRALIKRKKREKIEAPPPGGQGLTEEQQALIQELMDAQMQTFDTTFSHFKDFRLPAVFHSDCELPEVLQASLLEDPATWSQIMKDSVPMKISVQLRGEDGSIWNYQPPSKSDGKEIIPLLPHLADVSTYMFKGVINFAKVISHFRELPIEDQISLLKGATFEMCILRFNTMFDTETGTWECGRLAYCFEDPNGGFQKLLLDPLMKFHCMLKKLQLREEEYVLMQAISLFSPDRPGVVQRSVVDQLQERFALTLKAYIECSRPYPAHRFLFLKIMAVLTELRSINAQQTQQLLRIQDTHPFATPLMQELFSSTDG
structure (smiles),measurement,setting,value
Cc1cccc(C)c1OCC(C)N (configuration not stated),Potency,[1],inactive
same,Potency,[2],inactive
same,Potency,[3],inactive
same,Potency,[4],inactive
same,Potency,[5],inactive
same,Potency,[6],inactive
same,Potency,[7],inactive
same,Potency,[8],inactive
same,Potency,[9],inactive
same,Potency,[10],inactive
same,Potency,[11],inactive
same,"activity, negative = cell killing",[12]; [18],-9.46%
same,"activity, negative = cell killing",[12]; [19],4.9%
same,"activity, negative = cell killing",[12]; [20],3.32%
same,Potency,[13],inactive
CCS(=O)(=O)N1CC(CC#N)(n2cc(-c3ncnc4[nH]ccc34)cn2)C1,Potency,[1],inactive
same,Potency,[2],inactive
same,Potency,[3],inactive
same,Potency,[4],inactive
same,Potency,[5],inactive
same,Potency,[6],inactive
same,Potency,[7],inactive
same,Potency,[8],inactive
same,Potency,[9],inactive
same,Potency,[11],inactive
same,"activity change, negative = inhibition",[14],-4.12%
Cc1ccccc1C(C(=O)NC1CCCCC1)N(C(=O)Cn1ccnc1C)c1cccc(F)c1 (configuration not stated),Potency,[1],inactive
same,Potency,[2],inactive
same,Potency,[3],inactive
same,Potency,[4],inactive
same,Potency,[5],inactive
same,Potency,[6],inactive
same,Potency,[7],inactive
same,Potency,[8],inactive
same,Potency,[9],inactive
same,Potency,[15],inactive
same,Potency,[10],inactive
same,Potency,[11],inactive
O=C(NCCN1CCOCC1)c1ccc(Cl)cc1,Potency,[1],inactive
same,Potency,[2],inactive
same,Potency,[3],inactive
same,Potency,[4],inactive
same,Potency,[5],inactive
same,Potency,[6],inactive
same,Potency,[7],inactive
same,Potency,[8],inactive
same,Potency,[9],inactive
same,Potency,[15],inactive
same,Potency,[10],inactive
same,Potency,[11],inactive
same,"activity, negative = cell killing",[12]; [18],-9.41% and -9.63%
same,"activity, negative = cell killing",[12]; [19],-2.14% and -10.5%
same,"activity, negative = cell killing",[12]; [20],-17.8% and -11.9%
same,Potency,[13],inactive
CC[C@]1(O)C[C@@H]2CN(CCc3c([nH]c4ccccc34)[C@@](C(=O)OC)(c3cc4c(cc3OC)N(C)[C@H]3[C@@](O)(C(=O)OC)[C@H](OC(C)=O)[C@]5(CC)C=CCN6CC[C@]43[C@@H]65)C2)C1,Potency,[1],1580 nM (active)
same,Potency,[2],inactive
same,Potency,[4],1.12 µM (active) and 708 nM (active) and 794 nM (active)
same,Potency,[5],316 nM (active) and 1.12 µM (active) and 631 nM (active)
same,Potency,[7],631 nM (active)
same,Potency,[8],11.2 µM (active) and 4.47 µM (active) and 7.94 µM (active)
same,Potency,[9],316 nM (active) and 355 nM (active)
same,Potency,[10],316 nM (active) and 447 nM (active) and 631 nM (active)
same,Potency,[11],158 nM (active) and 316 nM (active)
Cc1cccc(Nc2nc(-c3ccncc3)cs2)c1,Potency,[1],inactive
same,Potency,[2],inactive
same,Potency,[4],inactive
same,Potency,[5],inactive
same,Potency,[10],inactive
CS(=O)c1ccc(-c2nc(-c3ccc(F)cc3)c(-c3ccncc3)[nH]2)cc1 (configuration not stated),Potency,[1],inactive
same,Potency,[2],inactive
same,Potency,[3],inactive
same,Potency,[4],inactive
same,Potency,[5],inactive
same,Potency,[6],inactive
same,Potency,[7],inactive
same,Potency,[8],inactive
same,Potency,[9],inactive
same,Potency,[15],inactive
same,Potency,[10],inactive
same,Potency,[11],inactive
C[N+](C)(C)CC(=O)O,Potency,[1],inactive
same,Potency,[2],inactive
same,Potency,[3],inactive
same,Potency,[4],inactive
same,Potency,[5],inactive
same,Potency,[6],inactive
same,Potency,[7],inactive
same,Potency,[8],inactive
same,Potency,[9],inactive
same,Potency,[15],inactive
same,Potency,[10],inactive
same,Potency,[11],inactive
CC(=O)CCCCn1c(=O)c2c(ncn2C)n(C)c1=O,Potency,[1],inactive
same,Potency,[2],inactive
same,Potency,[3],inactive
same,Potency,[4],inactive
same,Potency,[5],inactive
same,Potency,[6],inactive
same,Potency,[7],inactive
same,Potency,[8],inactive
same,Potency,[9],inactive
same,Potency,[15],inactive
same,Potency,[10],inactive
same,Potency,[11],inactive
same,"activity, negative = cell killing","[12]; at 20 µM (top of the series), tumour line C",-6.47%
same,"activity, negative = cell killing","[12]; at 21.2 µM (top of the series), tumour line B",0.116%
same,"activity, negative = cell killing","[12]; at 21.2 µM (top of the series), tumour line D",1.87%
same,"activity, negative = cell killing","[12]; at 21.3 µM (top of the series), tumour line A",-23.5%
same,Potency,[13],inactive
CC(=O)c1ccc(S(=O)(=O)NC(=O)NC2CCCCC2)cc1,Potency,[1],inactive
same,Potency,[2],inactive
same,Potency,[3],inactive
same,Potency,[4],inactive
same,Potency,[5],inactive
same,Potency,[6],inactive
same,Potency,[7],inactive
same,Potency,[8],inactive
same,Potency,[9],inactive
same,Potency,[15],inactive
same,Potency,[10],inactive
same,Potency,[11],inactive
same,"activity, negative = cell killing",[12]; [18],-1.16%
same,"activity, negative = cell killing",[12]; [19],0.333%
same,"activity, negative = cell killing",[12]; [21],-21.5%
same,"activity, negative = cell killing",[12]; [20],-21%
same,Potency,[13],inactive
same,max response,[16],-0.823% and -0.02%
same,outcome,[17],inactive
CC(C)(C)c1cc(C(=O)O)c(NC(=O)Nc2ccc3[nH]ncc3c2)s1,Potency,[1],inactive
same,Potency,[2],inactive
same,Potency,[4],inactive
same,Potency,[5],inactive
same,Potency,[6],inactive
same,Potency,[7],inactive
same,Potency,[8],inactive
same,Potency,[9],inactive
same,Potency,[15],inactive
same,Potency,[10],inactive
same,Potency,[11],inactive
O=C(NC1CCOCC1)c1ccc(-c2cc(-c3cn[nH]c3-c3ccccn3)ccn2)cc1,Potency,[1],inactive
same,Potency,[2],inactive
same,Potency,[3],inactive
same,Potency,[4],inactive
same,Potency,[5],inactive
same,Potency,[6],inactive
same,Potency,[7],inactive
same,Potency,[8],inactive
same,Potency,[9],inactive
same,Potency,[15],inactive
same,Potency,[10],inactive
same,Potency,[11],inactive
O=C1NCC2(CCN(CCc3ccccc3)CC2)O1,Potency,[1],inactive
same,Potency,[2],inactive
same,Potency,[3],inactive
same,Potency,[4],inactive
same,Potency,[5],inactive
same,Potency,[6],inactive
same,Potency,[7],inactive
same,Potency,[8],inactive
same,Potency,[9],inactive
same,Potency,[15],inactive
same,Potency,[10],inactive
same,Potency,[11],inactive
same,"activity, negative = cell killing",[12]; [18],-4.5%
same,"activity, negative = cell killing",[12]; [19],-9.33%
same,"activity, negative = cell killing",[12]; [20],-12.7%
same,Potency,[13],inactive
O=C(O)CCc1nc(-c2ccccc2)c(-c2ccccc2)o1,Potency,[1],inactive
same,Potency,[2],inactive
same,Potency,[3],inactive
same,Potency,[4],inactive
same,Potency,[5],inactive
same,Potency,[6],inactive
same,Potency,[7],inactive
same,Potency,[8],inactive
same,Potency,[9],inactive
same,Potency,[15],inactive
same,Potency,[10],inactive
same,Potency,[11],inactive
same,"activity, negative = cell killing",[12]; [18],-13%
same,"activity, negative = cell killing",[12]; [19],3.1%
same,"activity, negative = cell killing",[12]; [20],-11.6%
same,Potency,[13],inactive
CN(C)CCC(c1ccccc1)c1ccccn1 (configuration not stated),Potency,[1],inactive
same,Potency,[2],inactive
same,Potency,[3],inactive
same,Potency,[4],inactive
same,Potency,[5],inactive
same,Potency,[6],inactive
same,Potency,[7],inactive
same,Potency,[8],inactive
same,Potency,[9],inactive
same,Potency,[15],inactive
same,Potency,[10],inactive
same,Potency,[11],inactive
same,"activity, negative = cell killing",[12]; [18],-6.99%
same,"activity, negative = cell killing",[12]; [19],-4.75%
same,"activity, negative = cell killing",[12]; [21],-22.4%
same,"activity, negative = cell killing",[12]; [20],-14.6%
same,Potency,[13],inactive
same,max response,[16],2.3%
same,outcome,[17],inactive
